# In ChEMBL document CHEMBL3433997, “St. Jude Leishmania screening dataset” (2016):
# Biological target: Glucose transporter (Leishmania mexicana) (UniProt O61059)
# Assay: ST_JUDE_LEISH: Cytotoxicity at 2uM final concentration against transgenic Leishmania Mexicana promastigotes LmGT2 that are glucose transport deficient and complemented with the L. Mexicana glucose transporter 2. Activity is measured by DNA content using SYBR green in vitro
# Format: functional
row,Compound,inhibition
1,Cc1nc(C)c(CC(=O)Nc2ccc(-c3ccc(-c4nc5cc(C(F)(F)F)ccc5[nH]4)s3)cc2)s1,-0.02%
2,CC(C)(C)c1ccc(OC(=O)c2ccc(NC(=O)N[C@@H](Cc3ccc(O)cc3)C(=O)NC3CCN(Cc4ccc(O)cc4)C3)cc2)cc1 (stereo not given in full),9.56%
3,O=C(/C=C/c1ccc(Cl)c(Cl)c1)NCCCCCN1CCC(NC(=O)NCCc2ccccc2)CC1,-3.26%
4,Cc1c(CCC#N)c(NCc2ccccc2)n2c(nc3ccccc32)c1C#N,-0.97%
5,CN(C)CCN(Cc1ccccc1-c1ccc(CNCCc2ccccc2)cc1)C(=O)c1ccccc1,3.1%
6,CSc1nc2nc(C)c(Cc3cccc(F)c3)c(C)n2n1,0.34%
7,Fc1ccc2[nH]c(-c3ccc(-c4ccc(CN5CCC(CCN6CCCCC6)CC5)cc4)s3)nc2c1,4.98%
8,Cc1ccc(Nc2nc(N/N=C/c3cccc(O)c3)nc(Nc3ccc([N+](=O)[O-])cc3)n2)cc1C,2.77%
9,O=c1cc(NCCCNCc2cc(Br)ccc2F)[nH]c2ccccc12,-6.76%
10,O=C(NC(Cc1ccccc1)C(=O)O)c1cc(=O)c2ccccc2o1 (stereo not given),0.99%
11,CC(C)(CNCc1ccc(F)c(F)c1)c1nc(-c2ccc(Cl)c(O)c2)c(-c2ccncc2)[nH]1,0.94%
12,O=C(NCc1ccc(Cl)c(Cl)c1)c1ccc(-c2nc3cc(F)c(F)cc3[nH]2)cc1,-0.73%
13,CC(=O)Nc1ccc(C(=O)NC2CCN(c3ccnc4cc(Cl)ccc34)C2)cc1 (stereo not given),1.4%
14,c1ccc(CN2CCC(NCc3ccccc3-c3cccc(CNCc4ccc5c(c4)OCO5)c3)CC2)cc1,0.7%
15,O=C(Nc1cccc(-c2cccc(-c3nc4cc(C(F)(F)F)ccc4[nH]3)c2)c1)c1cccnc1Cl,-2.92%
16,N#Cc1ccc2c(c1)CCN(CCC1CCC(NC(=O)c3cc4ccccc4[nH]3)CC1)CC2 (stereo not given),6.21%
17,Clc1cc(Cl)c2c(c1)C(NCCCNc1nc3ccccc3[nH]1)CCO2 (stereo not given),28.1%
18,COc1cc(OC)cc(C(=O)Nc2ccc(Nc3nc(C)cc(N(C)C)n3)cc2)c1,6.54%
19,CC(=O)OCCN1C(=O)c2ccc3c4c(ccc(c24)C1=O)C(=O)N(CCOC(C)=O)C3=O,0.78%
20,COCCNCc1ccc(-c2ccccc2CNC2CCN(Cc3ccccc3)CC2)cc1,-0.28%

row,Compound,inhibition
1,O=C(O[C@@H]1CN[C@H](C#Cc2cc3c(Nc4ccc5c(cnn5Cc5ccccc5)c4)ncnc3s2)C1)N1CCCC1,-0.78%
2,O=C(/C=C/c1ccccc1Cl)Nc1ccc(Br)c(OCCN2CCN(CCN3CCOCC3)CC2)c1,0.88%
3,COc1ccc(CN2CCN(C(=O)c3cccs3)CC2)c(O)c1,8.97%
4,CC(C)CC(NC(=O)c1ccc(F)cc1)C(=O)N[C@H](/C=N/N1CCNC1=O)CC(C)C (stereo not given in full),3.66%
5,CN(C)CCC1CCN(CCS(=O)(=O)c2cccc(Nc3ccc(-c4ccsc4)cn3)c2)CC1,1.59%
6,CCCN(CC1CC1)c1ncc(-c2cccc(CNCc3ccccc3O)c2)cn1,-1.63%
7,Fc1cccc(C=NNc2ccnc3cc(Cl)ccc23)c1,0.64%
8,CCCc1cc(Cc2cnc(N)nc2N)cc(CCC)c1O,1.49%
9,Cc1cccc2nc(-c3ccc(-c4cccc(NC(=O)c5cccc(C(N)=O)c5)c4)cc3)[nH]c12,2.8%
10,CC(C)NCc1cccc(-c2ccc(-c3nc4cc(C(F)(F)F)ccc4[nH]3)cc2)c1,6.87%
11,CC(=O)c1ccc(-c2ccc(C(=O)NCCCCN3CCC(c4ccc5c(c4OCC(N)=O)CCCC5)CC3)cc2)s1,1.72%
12,COc1ccc(CNC(=O)NC2CCN(c3ccnc(Nc4cc(OC)c(OC)c(OC)c4)n3)C2)cc1 (stereo not given),-1.15%
13,CCNc1cc(C)nc(Nc2ccc(NC(=O)c3ccccc3Cl)cc2)n1,5.34%
14,OCCNc1nc(Nc2ccc(Cl)cc2)nc2ccccc12,1.54%
15,COc1ccc2nccc([C@@H](O)CN3CCC(NCc4ccc(OC)c(NC(C)=O)c4)CC3)c2c1,-1.41%
16,COc1ccc(CNC2Cc3ccccc3C2)cc1-c1ccc(S(=O)(=O)NCCN2CCCC2)c(F)c1,6.14%
17,CC1CCc2c(C(=O)Nc3c(F)cc(F)cc3Br)csc2C1 (stereo not given),-0.61%
18,Cc1nc(C)c(-c2ccc(Oc3cc(Cl)cc(Cl)c3)cc2)c(O)c1Cl,0.49%
19,Cc1ccc(O)cc1Nc1ccnc2ccc(C(C)(C)C)cc12,-2.07%
20,COc1ccc2[nH]c(C)cc(=NN=Cc3ccccc3)c2c1,-0.26%
